Source: PubChem BioAssay (University of Pittsburgh Molecular Library Screening Center)
HIV RNase H inh-1: inhibitors of HIV-1 reverse transcriptase RNase H | RT-RNase H RNA/DNA duplex cleavage, fluorescence | 1.9% of 65,000 active | AID 565 | inhibition, % at 10 µM; in the data active means inhibition above about 50%
HIV RNase H inh-2: confirmation of HIV-1 reverse transcriptase RNase H inhibitors | shares compounds with HIV RNase H inh-1 | Recombinant RT RNase H, fluorescent RNA/DNA duplex cleavage | inhibition, % at 10 µM | 39% of 1,000 active | AID 651; in the data active means inhibition above about 48%; inconclusive means no clear call, values can overlap the other calls
Numbers stand for hits; - = inactive; ? = inconclusive. Shown is part of a subset that was picked to be rich in hits.

SMILES	HIV RNase H inh-1	others
CCOC(=O)C1=C(N)OC2=C(C(=O)CC(C)(C)C2)C1c1ccco1 (centres undefined)	-
COc1ccc(OC)c(C(=O)CSc2nc3c(c(=O)n(C)c(=O)n3C)n2C(C)C)c1	-
Cc1nnc(NC(=O)Oc2ccccc2)s1	-
COc1ccc(C2C(C#N)=C(N)OC3=C2C(=O)CC(C)(C)C3)c(OC)c1OC (centres undefined)	-
c1ccc(SCc2nc3ccccc3[nH]2)nc1	-
O=C(CSc1ncn[nH]1)Nc1ccccc1C(=O)O	-
Cc1noc(C)c1C(=O)OCC(=O)c1cc(C)n(Cc2ccccc2Cl)c1C	-
COC(=O)c1ccc(NC(=O)CSc2nnc(COc3ccc4c(c3)CCCC4)o2)cc1	75	HIV RNase H inh-2=-
O=C(Nc1nnc(-c2ccco2)s1)c1ccccc1	-
Cc1cc(C)n2c3c(c(C#N)c2n1)CC(C)(C)OC3	-
COc1ccc(C(=O)Nc2ccc(N3CCOCC3)cc2)cc1OC	-
CCCCNC(=O)OCC(CC)NC(=O)OC(C)C (centres undefined)	-
Cc1ccc(/C(O)=C2\C(=O)C(=O)N(CCCN(C)C)C2c2ccccn2)cc1 (centres undefined)	-
Cc1oc(C(=O)O)cc1COc1cccc2cccnc12	-
CCSc1nnc(NC(=O)c2csc3c2CCCC3)s1	62	HIV RNase H inh-2=?
COc1ccc2ccccc2c1C1CC(=O)N2CN(C3CCCCC3)CSC2=C1C#N (centres undefined)	82	HIV RNase H inh-2=60
O=c1[nH]c(=S)[nH]nc1Cc1ccccc1	-
CCOC(=O)CSc1nc(N)c(C#N)c(-c2ccc(OCC)cc2)c1C#N	-
C=CCOc1ccc2ccccc2c1CNc1ncn[nH]1	-
CC(NC(=O)NCc1cccnc1)(C(F)(F)F)C(F)(F)F	-
COc1ccccc1OCCC(=O)OCC(=O)Nc1ncc(Cl)cc1Cl	-
N#Cc1c(N)sc(=S)c2c1CCCCC2	58	HIV RNase H inh-2=-
CCOC(=O)CCc1c(C)nc(SCC(=O)O)c(C#N)c1C	70	HIV RNase H inh-2=-
CC1CC(C)CN(c2nc3c(c(=O)n(C)c(=O)n3C)n2CCSc2nc3ccccc3o2)C1 (centres undefined)	-
Cc1sc2nc(SCC(=O)NCc3ccco3)n(CCc3ccccc3)c(=O)c2c1C	82	HIV RNase H inh-2=59
SMILES	HIV RNase H inh-1	others
CCCS(=O)(=O)N1CCCC(C(=O)NCCCN2CCN(c3cccc(Cl)c3)CC2)C1 (centres undefined)	-
Cc1ccc(S(=O)(=O)CCc2nnc(NC(=O)C3CCCO3)s2)cc1 (centres undefined)	-
O=S1(=O)C=C(Sc2nnc(-c3ccccc3)o2)c2ccccc21	65	HIV RNase H inh-2=-
CC1(C)CC(=O)C2=C(C1)OC1=C(C(=O)CC(C)(C)C1)C2c1ccc(O)cc1O	56	HIV RNase H inh-2=-
CCn1ncc(Br)c1C(=O)Nc1sc2c(c1C(N)=O)CCC2	-
Cc1ccc(-n2c(SCC(=O)Nc3ccc4c(c3)OCO4)nnc2-c2cccs2)cc1	65.1	HIV RNase H inh-2=-
COc1ccc(S(=O)(=O)N2CCSC2c2ccc(N)cc2)cc1 (centres undefined)	-
Clc1ss/c(=N\c2ccccn2)c1Cl	68	HIV RNase H inh-2=-
CCOC(=O)C1=C(C)Nc2nc(SCC)[nH]c(=O)c2C1c1ccncc1 (centres undefined)	-
CC(C)(C)NC(=O)CSc1nnc(C2CC2)n1Cc1ccccc1	-
CC(C)(C)c1ccc(-c2cc(N)n[nH]2)cc1	-
COc1cc(OC)c(C2CC(=O)N3CN(c4ccccc4C)CSC3=C2C#N)cc1OC (centres undefined)	77	HIV RNase H inh-2=72
COc1cccc(NC(=O)CSc2nnc(COc3ccc4c(c3)CCCC4)o2)c1	-
Cc1ccc(-c2c3c(=O)n(C)c(=O)n(C)c3c3c(C)cc(C)nn23)cc1	-
CCOC(=O)C1CCCN(c2c(N3CCc4ccccc4C3)c(=O)c2=O)C1 (centres undefined)	-
CCN(CC)C(=O)N1CCC(NC(=O)c2ccccc2)CC1	-
CCOCCn1c(SCCCc2ccccc2)nc2c1c(=O)[nH]c(=O)n2C	-
CC(=O)NC(=O)Nc1sc(=S)n(C)c1C	-
COc1ccc(Cn2nnc3c(=O)[nH]c(C(=O)NCCc4ccc(F)cc4)nc32)cc1OC	-
CSc1nc(-c2ccccc2O)nc(-c2ccccc2O)n1	-
CCc1nc(C)cc(N)c1OCc1ccccc1	-
COc1ccc(CCn2c(-c3ccco3)nc3oc4ccccc4c(=O)c3c2=O)cc1	-
CCOC(=O)c1c(NC(=O)c2nn(CC)cc2Br)sc(C)c1C	94	HIV RNase H inh-2=-
CN(C)/C=N/c1c(C(=O)NCc2ccccc2)nnn1Cc1ccccc1	-
O=C1CC(c2ccco2)Cc2nc(Nc3nc(-c4ccccc4)c4ccccc4n3)ncc21 (centres undefined)	73.5	HIV RNase H inh-2=66.3
SMILES	HIV RNase H inh-1	others
N#Cc1cn(-c2ccccc2)nc1-c1ccccc1	-
O=C(CSc1nc2ccccc2o1)Nc1ccc(N2CCOCC2)cc1	-
O=C(Nc1nnc(-c2ccccc2)o1)c1ccc(Cl)cc1	-
O=c1c2ccccc2[se]n1-c1ccccc1	94	HIV RNase H inh-2=67
CCOC(=O)c1c(C)nn(Cc2cccc(Cl)c2)c1N	-
OCCN(CCO)c1ncnc2c1sc1nc(N3CCOCC3)c3c(c12)CCCC3	-
CCn1c2ccccc2c2nnc(SCC(=O)Nc3ncccn3)nc21	-
CCCCn1c(SCC(=O)OCC)nc2c1c(=O)[nH]c(=O)n2C	68	HIV RNase H inh-2=64
Cc1nc(NC(=O)CSc2nnnn2Cc2ccccc2)sc1C	-
S=C(Nc1ccccn1)c1ccccn1	73	HIV RNase H inh-2=68
Cc1ccc(Nc2nnc(SCC(=O)NCc3ccco3)s2)cc1	-
Cc1ccc(C)c(NC(=O)Cn2nc(C)c3ccccc3c2=O)c1	-
O=C(COc1ccc(Cl)cc1Cl)NC(=O)N1CCOCC1	-
CCOC(=O)Cc1cn2c(=O)cc(CSCC(=O)Nc3ccc(C)c(C)c3)nc2s1	-
O=C(CCN1CCc2ccccc2C1)Nc1ccc(F)cc1	-
N#Cc1nc(-c2ccc(OCc3ccccc3)cc2)oc1NCc1cccnc1	-
CCCC(=O)Nc1ccc(-c2nc3cc(C)ccc3o2)cc1	-
CC(C)c1ccc(O)c(N)c1	58	HIV RNase H inh-2=-
COc1ccccc1N(CCC#N)C(=O)CSc1nc(-c2ccccc2)cn1N	-
C=CCn1c(SCc2ccc(Cl)cc2)nc2c1c(=O)[nH]c(=O)n2C	-
CCSc1nnc(NC(=O)c2ccccn2)s1	-
O=C(NCc1ccco1)c1cccc(NC(=O)c2ccccc2)c1	-
C=CCn1c(COc2ccc(Cl)cc2)nnc1SCC(=O)N1CC(=O)Nc2ccccc21	-
Cc1ccc(N(CC(=O)Nc2cccc(C)c2)S(=O)(=O)c2cccc3nonc23)cc1	67	HIV RNase H inh-2=-
CC1(C)Cc2c(C#N)c(N3CCN(C(=O)c4ccco4)CC3)nc(Cc3ccccc3)c2CO1	-
COc1ccc(CCNC(=O)c2cc(-c3cc(C)c(C)cc3O)n[nH]2)cc1OC	-
CCOC(=O)CCSc1nc(C)cc(C(F)(F)F)c1C#N	-
CCCS(=O)(=O)N1CCN(C(=O)c2cccc(OC)c2)CC1	-
Cn1c(SCC(=O)N2CCCCC2)nc2cccnc21	-
